# From PubChem BioAssay
# Hits are enriched below; roughly 6% of the tested compounds scored in any of these assays.
# DRD3 antagonist: D3 dopamine receptor (human) antagonism | actives 2.5% (n = 360,000) | max response, negative = inhibition, % | D3R cells, DiscoveRx beta-arrestin luminescence, antagonist mode; active compounds read low | AID 652054 | P35462; in the data active = max response below about -50%; inconclusive = no clear call, values can overlap the other calls; also: % is scaled to controls: 0 for no effect and ±100 for the full control effect
#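 Cells expressing the human receptor were seeded at 1500 cells/well, incubated overnight at 37 degrees C in 5% CO2, then exposed to library compounds with dopamine controls for 90 minutes at 37 degrees C before luminescent detection.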
# D1 agonist: agonists of human D1 dopamine receptor; actives 1% (n = 360,000); AID 504660; activation, % at 2 µM; HEK293 T-REx D1 cells, calcium flux, agonist mode; in the data active = activation above about 30%; also: 0% is about no effect
# Target sequence (P21728 whole entry, looked up): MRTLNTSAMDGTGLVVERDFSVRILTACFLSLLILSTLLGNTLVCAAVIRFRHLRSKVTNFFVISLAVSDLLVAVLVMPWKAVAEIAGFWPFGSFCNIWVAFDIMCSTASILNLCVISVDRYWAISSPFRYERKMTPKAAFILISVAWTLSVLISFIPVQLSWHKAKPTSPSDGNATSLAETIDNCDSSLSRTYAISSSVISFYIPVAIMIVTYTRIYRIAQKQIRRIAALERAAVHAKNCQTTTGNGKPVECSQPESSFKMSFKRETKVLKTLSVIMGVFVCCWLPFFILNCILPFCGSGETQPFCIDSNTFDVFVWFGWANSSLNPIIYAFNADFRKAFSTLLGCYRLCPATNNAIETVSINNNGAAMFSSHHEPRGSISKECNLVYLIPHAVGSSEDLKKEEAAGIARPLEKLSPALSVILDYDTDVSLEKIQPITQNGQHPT
#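 Agonism was scored from calcium flux recorded over 180 s (1 read/s) after pintool compound addition, following a 10-cycle baseline. Cells were inducible force-coupled HEK293 TREx D1, plated overnight at 30 C and loaded with no-wash calcium dye.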
# D1 PAM: potentiators of human D1 dopamine receptor; potentiation, % at 10 µM; HEK293 TREx D1 cells, calcium flux, dopamine EC20 potentiation; actives 0.036% (n = 360,000); AID 504651; in the data active = potentiation above about 30%; also: 0% is about no effect
# D3 ag: D3 dopamine receptor (human) agonism; P35462; actives 0.58% (n = 410,000); max activation, %; D3R DiscoveRx beta-arrestin cells, luminescence, 90 min; AID 652048; in the data active = max activation above about 30%; also: 0% is about no effect
#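 Agonist-mode cell screen: cells plated at 1500/well and incubated overnight at 37 °C, then exposed to library compounds for 90 min at 37 °C. Detection reagent was added for 30–60 min at room temperature, and luminescence was read.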
# D1 antagonist: blocks dopamine activation of the human D1 receptor | P21728 | HEK293 TREx D1 cells, calcium flux, dopamine EC80; active compounds read low | activity change, negative = inhibition, % at 10 µM | actives 3.2% (n = 360,000); in the data active = activity change below about -30%; also: % is scaled to controls: 0 for no effect and ±100 for the full control effect
#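 Calcium flux readout: force-coupled, inducible Hek293 Trex D1 line, cells induced overnight at 30 C with tetracycline, dye-loaded 30–90 min at RT. Antagonism scored against EC80 dopamine challenge given 180 s after compound.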
# BCR signal inh: blocks chronic active B-cell receptor signaling. Potency, µM (titrated, usually from 46.1 µM), inactives show top-dose activity change, negative = inhibition, hits mostly inhibitors. ABC-DLBCL IkBa-CBG/CBR reporter, luminescence ratio, 4 h. actives 0.05% (n = 340,000). AID 493014; active = well fitted inhibition curve with a large enough effect in the signal ratio, with a control signal flat, not every such curve was filed as active; inconclusive = small, poorly fitted or top-dose-only effect, or effect the other way, or a change in a side signal; the % refers to the signal ratio;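 also: potency is read from the fitted curve at half-maximal effect; plate controls were basal doxycycline-induced cells for no effect and cells given 10 µM MG132 for full effect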
#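 Doxycycline induced both beetle luciferases in TMD8 lymphoma cells; IKK-driven degradation limits the IkappaBalpha-fused green signal, while red luminescence normalises for cell number and nonspecific effects. Compounds tested up to 46 uM, 4 hrs.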
# Starred values were filed as active, the others as inactive; ? = inconclusive; · = no result shown; ! = not confirmed by another sample.
SMILES,DRD3 antagonist,D1 agonist,D1 PAM,D3 ag,D1 antagonist,BCR signal inh
O=C(COc1ccc(Cl)cc1)Nc1ccc(N2CCN(C(=O)c3ccco3)CC2)cc1,11,17,-8,14,-31*,6%
COc1ccccc1N1CCN(S(=O)(=O)c2ccc(F)c(C(=O)Nc3ccc(C)c(F)c3)c2)CC1,·,-1,-1,8,-1,-10%
Nc1nonc1C(=O)NCCNCc1ccccc1OCc1ccc(F)cc1,-3,30*,-11,-40,-29,?
Cc1ccc(-n2c(=O)c3sc4ccccc4c3n(CC(=O)NC3CCCC3)c2=O)cc1C,·,3,0,1,-45*,·
CCn1c(O)c(N=NC(=O)CNC(=O)c2ccccc2F)c2ccccc21,-74*,1,-2,-7,8,-7%
O=C(Nc1cccc(S(=O)(=O)N2CCOCC2)c1)c1cc2ccccc2o1,-23,3,-2,-13,-19,4%
NC(=O)C1(N2CCCCC2)CCN(Cc2ccc(F)cc2)CC1,-88*,-1,-8,-28,-9,?
Cc1cccc(C(=O)Nc2ccc(C(=O)/C=C/c3cccnc3)cc2)c1,-81*,2,-10,-12,-16,2%
Cc1ccc(C)c(Nc2nnc(-c3ccc(C)c(S(=O)(=O)NCC4CCCO4)c3)c3ccccc23)c1 (centres undefined),·,2,0,1,-39*,·
O=C(Nc1ccccc1N1CCCC1)c1ccc(Cl)cc1Cl,12,4,-3,-6,-33*,12%
Cc1cccc(-c2nc3scc(CCNS(=O)(=O)c4ccc(Oc5ccccc5)cc4)n3n2)c1,·,5,-2,3,·,1%
O=C(c1ccccc1F)c1cc2c(cc1[N+](=O)[O-])OCCO2,-5,2,-2,8,-9,-17%
CC(C)CCn1c(=O)c2cccnc2n(CC(=O)Nc2ccccc2F)c1=O,·,1,-2,-22,9,·
CC(C)c1ccc(N(C(=O)c2snc(C(N)=O)c2N)C(C(=O)NCC2CCCO2)c2ccc(N(C)C)cc2)cc1 (centres undefined),21,57*,3,8,48,?
COc1ccccc1CNC(=O)C(CC(C)C)NS(=O)(=O)c1ccc2c(c1)oc(=O)n2C (centres undefined),26,1,3,-16,-32*!,10%
CCCNC(=O)C1(C)CCCN(Cc2ccccc2N(C)C)C1 (centres undefined),32,·,·,-2,·,·
CC(CNC(=O)c1ccc(Cn2c(=O)c3cccn3c3cccnc32)cc1)c1ccccc1 (centres undefined),·,2,-3,9,-10,·
COc1ccc(CN2CCN(c3ccccn3)CC2)c(OC)c1C,-56*!,5,-6,-11,-13,-13%
CC1CCCCN1CCCNc1ccc(C(CC(N)=O)NC(=O)Cc2ccc(Br)cc2)cc1[N+](=O)[O-] (centres undefined),-52*,2,3,1,2,3%
O=C1CS(=O)(=O)N(Cc2ccccc2F)c2ccc(Br)cc21,9,·,·,16,·,12%
Cc1ccc2nc(NCc3ccccc3)c3nncn3c2c1,·,0,-3,5,-14,·
Cc1ccc(C(=O)NCCN2C3=NC[C@H](C)N3C[C@H]2Cc2ccc(O)cc2)cc1Br,-58*,-3,-4,-62,-1,?
O=C1C=C(NC(=O)Nc2ccc(Cl)c(Cl)c2)CCC1,-14,13,-9,-10,-54*,?
CNC(=S)N(Cc1ccc(OC)cc1)C1CC(=O)N(c2ccc(OC)cc2)C1=O (centres undefined),?,4,-2,-7,-36*,0%
COc1cc2c(cc1OC)CN(Cc1cc(=O)oc3cc(C)c(Cl)cc13)CC2,-5,0,-1,11,4,5%
CN(Cc1ccccc1)CC1CCCN(CCc2ccccc2F)C1 (centres undefined),-24,3,-6,-16,-1,0%
C[C@@H](C(=O)Nc1nc2ccc(F)cc2s1)N1C(=O)C2CC=CCC2C1=O (some centres undefined),9,0,0,2,-45*,?
